Measured values as given in PubChem BioAssay (NCATS).
Values joined by “and” are separate entries in the source; they are usually repeats but may differ in a detail not shown here. Identical values can stand only once. Results filed as inconclusive are left out. More than one record can exist for a structure, and the calls need not agree. Active and inactive are the calls of the source. Unless noted, calls come from the whole dose curve; as a rule, active = well fitted curve in the direction sought with a large enough effect; inconclusive = small, poorly fitted or top-dose-only effect, or another doubt; inactive = no such curve, though single readings can be large; an effect the other way counts as inactive or inconclusive.

Legend:
[1] = Quantitative high throughput screen for delayed death inhibitors of the malarial parasite plastid, 48 hour incubation (AID 488752); note: % is set by controls: 0 for no effect and ±100 for the full control effect; nearly all actives have a fitted effect of over 65% in size
Summary of the method: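 Luciferase-expressing P. falciparum in RBCs, 2% Hct, 0.1% parasitemia final; RPMI 1640 + 0.5% Albumax; 48 h, 37 C, 5% CO2; luminescence readout, signal drop = growth inhibition.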

[2] = biological target: Thioredoxin reductase 1, cytoplasmic (Rattus norvegicus) (UniProt O89049); assay: qHTS Assay for Substrates of Mammalian Selenoprotein Thioredoxin Reductase 1 (TrxR1) (AID 488772);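 note: series mostly up to about 57 µM; 0% is about no effect; a drop in NADPH fluorescence below the no-compound background marks a TrxR1 substrate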
Thioredoxin reductase 1, cytoplasmic (Rattus norvegicus), sequence (O89049 whole entry, looked up): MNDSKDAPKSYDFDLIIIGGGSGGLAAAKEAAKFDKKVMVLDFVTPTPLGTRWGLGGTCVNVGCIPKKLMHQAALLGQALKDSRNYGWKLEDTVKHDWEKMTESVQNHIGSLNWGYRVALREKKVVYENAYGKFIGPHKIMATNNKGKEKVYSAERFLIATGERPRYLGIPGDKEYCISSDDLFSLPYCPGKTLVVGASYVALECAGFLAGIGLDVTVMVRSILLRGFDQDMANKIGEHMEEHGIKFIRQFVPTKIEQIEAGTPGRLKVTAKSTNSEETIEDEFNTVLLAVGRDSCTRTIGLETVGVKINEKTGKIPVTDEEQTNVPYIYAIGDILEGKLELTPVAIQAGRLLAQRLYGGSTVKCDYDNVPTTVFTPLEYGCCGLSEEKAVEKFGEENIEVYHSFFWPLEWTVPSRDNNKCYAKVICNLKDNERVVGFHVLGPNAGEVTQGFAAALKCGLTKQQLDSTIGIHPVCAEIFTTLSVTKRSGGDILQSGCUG
Summary of the method: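 In this dual-purpose format, potential substrates are identified from the first fluorescence read after selenite addition, not from the 8-minute delta. Rat enzyme is preincubated with NADPH and then with compound at ~22 deg C.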

[3] = biological target: Thioredoxin reductase 1, cytoplasmic (Rattus norvegicus) (UniProt O89049); assay: qHTS Assay for Inhibitors of Mammalian Selenoprotein Thioredoxin Reductase 1 (TrxR1) (AID 488773); details: Potency: inhibition; note: nearly all actives have a fitted effect of over 40% in size; note: potency is the fitted concentration of half-maximal effect
Summary of the method: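 Inhibition is scored from the loss of NADPH fluorescence between first and last reads of an 8-min kinetic run. Selenite (400 uM) was the substrate, added after 15 min compound preincubation at room temperature.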

[4] = biological target: Flap endonuclease 1 (Homo sapiens) (UniProt P39748); assay: qHTS Validation Assay for the Inhibitors of Human Flap endonuclease 1 (FEN1) (AID 488816); note: potency is the fitted concentration of half-maximal effect
Flap endonuclease 1 (Homo sapiens), sequence (P39748 whole entry, looked up): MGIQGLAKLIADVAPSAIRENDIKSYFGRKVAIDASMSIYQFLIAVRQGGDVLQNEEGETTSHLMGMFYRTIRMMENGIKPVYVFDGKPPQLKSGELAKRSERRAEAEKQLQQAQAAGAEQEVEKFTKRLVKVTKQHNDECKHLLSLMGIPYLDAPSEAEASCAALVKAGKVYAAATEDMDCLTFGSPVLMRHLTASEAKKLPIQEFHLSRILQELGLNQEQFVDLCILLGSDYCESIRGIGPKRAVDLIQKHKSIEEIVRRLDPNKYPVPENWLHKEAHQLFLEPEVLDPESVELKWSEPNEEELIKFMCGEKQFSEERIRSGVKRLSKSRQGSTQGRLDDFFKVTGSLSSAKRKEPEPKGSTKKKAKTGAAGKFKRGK
Summary of the method: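 qHTS format: compounds and 10 nM FEN1 incubated 15 min at room temperature before adding 50 nM substrate. Cleavage followed by reads at 0 and 15 min; normalized data fitted to a four-parameter Hill curve.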

[5] = biological target: Chromobox protein homolog 1 (Homo sapiens) (UniProt P83916); assay: qHTS Validation Assay for Inhibitors of HP1-beta Chromodomain Interactions with Methylated Histone Tails (AID 488953); note: nearly all actives have a fitted effect of over 50% in size; note: potency is the fitted concentration of half-maximal effect
Chromobox protein homolog 1 (Homo sapiens), sequence (P83916 whole entry, looked up): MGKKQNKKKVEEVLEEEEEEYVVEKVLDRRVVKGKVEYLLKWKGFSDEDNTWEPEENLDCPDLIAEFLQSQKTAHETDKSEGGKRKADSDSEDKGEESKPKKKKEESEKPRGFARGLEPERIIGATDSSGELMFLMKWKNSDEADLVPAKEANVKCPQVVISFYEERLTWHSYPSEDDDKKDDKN
Summary of the method: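 AlphaScreen proximity readout: streptavidin donor and Ni-chelate acceptor beads, 10 ug/mL final, 30 min dark, RT. Complex of 50 nM HP1-beta and 50 nM b-H3(1-18)K9me3 formed 30 min, then compound-treated 30 min; PBS pH 7.4/0.01% Tween-20.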

[6] = biological target: Methanococcus maripaludis chaperonin (MmCpn) (UniProt Q6LX38); assay: High-Throughput Screening for Modulators of Cytosolic Chaperonin Activity: MmCpn Primary Screen (AID 488978);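 note: 50 nM MmCpn enzyme hydrolysing 30 µM ATP at 37 °C; 0% is about no effect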
Methanococcus maripaludis chaperonin (MmCpn), sequence (Q6LX38 1-543): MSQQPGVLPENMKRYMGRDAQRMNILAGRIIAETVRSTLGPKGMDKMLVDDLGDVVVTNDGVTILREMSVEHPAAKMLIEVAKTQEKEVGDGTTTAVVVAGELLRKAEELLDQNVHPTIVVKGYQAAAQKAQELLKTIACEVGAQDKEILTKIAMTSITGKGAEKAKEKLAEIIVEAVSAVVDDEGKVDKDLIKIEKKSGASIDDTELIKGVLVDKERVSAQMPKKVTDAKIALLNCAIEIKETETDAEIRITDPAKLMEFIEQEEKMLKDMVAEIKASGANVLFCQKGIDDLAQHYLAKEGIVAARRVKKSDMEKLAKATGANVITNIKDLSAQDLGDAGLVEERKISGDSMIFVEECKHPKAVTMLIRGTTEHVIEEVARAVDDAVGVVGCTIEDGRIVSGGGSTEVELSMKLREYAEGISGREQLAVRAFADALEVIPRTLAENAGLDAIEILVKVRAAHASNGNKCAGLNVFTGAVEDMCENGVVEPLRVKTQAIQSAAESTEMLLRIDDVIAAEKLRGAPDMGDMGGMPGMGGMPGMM
Summary of the method: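 MmCpn (50 nM final) was preincubated with compound 5 min at RT, then 30 uM ATP (final) was added and the reaction ran 10 min at 37C. ADP produced was detected by Transcreener HTRF (ex 320 nm; em 590/665 nm).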

[7] = biological target: Transient receptor potential cation channel subfamily V member 1 (Homo sapiens) (UniProt Q8NER1); assay: HTS Assay for Compounds that Act as Enhancers of the Vanilloid Receptor 1 (AID 488979); note: 0% is about no effect
Summary of the method: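 Calcium influx kinetics via Fluo-8 (480/520 nm) in TRPV1-expressing cells, 2000/well cultured overnight at 35.5C. Compound-alone read 3 min (agonist phase), followed by EC20 capsaicin challenge for 2 min (enhancer phase).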

[8] = biological target: Thyrotropin receptor (Homo sapiens) (UniProt P16473); assay: qHTS Assay for Antagonists of the Thyroid Stimulating Hormone Receptor (AID 488980); note: series mostly up to about 58 µM; 0% is about no effect
Thyrotropin receptor (Homo sapiens), sequence (P16473 whole entry, looked up): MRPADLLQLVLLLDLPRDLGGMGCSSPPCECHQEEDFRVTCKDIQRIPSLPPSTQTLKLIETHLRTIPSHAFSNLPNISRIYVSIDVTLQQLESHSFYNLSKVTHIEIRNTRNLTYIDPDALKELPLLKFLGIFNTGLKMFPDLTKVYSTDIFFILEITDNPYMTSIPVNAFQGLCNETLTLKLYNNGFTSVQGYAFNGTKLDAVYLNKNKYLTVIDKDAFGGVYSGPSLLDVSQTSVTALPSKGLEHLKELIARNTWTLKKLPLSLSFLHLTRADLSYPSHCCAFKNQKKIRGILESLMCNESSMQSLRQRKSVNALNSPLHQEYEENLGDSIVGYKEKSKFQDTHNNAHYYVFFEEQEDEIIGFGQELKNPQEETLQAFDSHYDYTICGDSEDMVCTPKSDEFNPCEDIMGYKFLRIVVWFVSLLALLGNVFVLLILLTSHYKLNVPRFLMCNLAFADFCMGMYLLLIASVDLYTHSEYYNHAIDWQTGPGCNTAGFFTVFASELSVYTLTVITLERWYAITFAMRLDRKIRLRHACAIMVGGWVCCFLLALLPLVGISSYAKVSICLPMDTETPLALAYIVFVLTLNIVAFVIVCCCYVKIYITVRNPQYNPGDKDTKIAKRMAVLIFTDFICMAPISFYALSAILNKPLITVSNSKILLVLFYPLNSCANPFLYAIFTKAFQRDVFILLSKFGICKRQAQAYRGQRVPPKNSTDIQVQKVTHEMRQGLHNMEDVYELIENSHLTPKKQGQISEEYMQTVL
Summary of the method: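 HEK293 cells transfected with human TSHR, suspended in HEPES-buffered HBSS with 70 uM RO 20-1724, were treated with compounds plus TSH at EC80 (4 nM final). cAMP was measured by competitive HTRF (cryptate anti-cAMP antibody, cAMP-d2 acceptor).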

[9] = biological target: D(1A) dopamine receptor (Homo sapiens) (UniProt P21728); assay: HTS Assay for Allosteric Agonists of the Human D1 Dopamine Receptor: Primary Screen for Agonists (AID 488981); note: 0% is about no effect
D(1A) dopamine receptor (Homo sapiens), sequence (P21728 whole entry, looked up): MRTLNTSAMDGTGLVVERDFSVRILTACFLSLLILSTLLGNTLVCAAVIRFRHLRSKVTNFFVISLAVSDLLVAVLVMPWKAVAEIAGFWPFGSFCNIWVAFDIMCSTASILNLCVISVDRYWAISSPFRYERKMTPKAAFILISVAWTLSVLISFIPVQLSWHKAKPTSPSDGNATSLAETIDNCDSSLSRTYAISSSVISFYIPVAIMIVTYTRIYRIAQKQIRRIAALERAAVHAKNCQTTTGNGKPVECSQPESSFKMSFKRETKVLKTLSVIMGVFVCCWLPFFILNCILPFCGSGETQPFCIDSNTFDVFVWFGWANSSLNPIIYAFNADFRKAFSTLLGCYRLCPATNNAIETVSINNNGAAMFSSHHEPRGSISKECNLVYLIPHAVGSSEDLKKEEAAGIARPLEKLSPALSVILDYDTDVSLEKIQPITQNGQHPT
Summary of the method: (§1)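 Calcium flux in an inducible, force-coupled HEK293 Trex D1 line (overnight at 30 C): agonist mode is the 180 s kinetic read after compound; potentiator mode is the following 180 s read after dopamine at EC20.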

[10] = biological target: D(1A) dopamine receptor (Homo sapiens) (UniProt P21728); assay: HTS Assay for Allosteric Agonists of the Human D1 Dopamine Receptor: Primary Screen for Potentiators (AID 488982); note: 0% is about no effect
Summary of the method: as §1

[11] = biological target: D(1A) dopamine receptor (Homo sapiens) (UniProt P21728); assay: HTS Assay for Allosteric Agonists of the Human D1 Dopamine Receptor: Primary Screen for Antagonists (AID 488983);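 note: calcium flux response to an EC80 dopamine challenge measured with no-wash dye; % is set by controls: 0 for no effect and ±100 for the full control effect; nearly all actives have a fitted effect of over 65% in size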
Summary of the method: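 Calcium flux readout, no-wash dye, inducible HEK293 T-REx D1 line (force-coupled). Compound added after 10 s baseline, 180 s kinetic read; then dopamine at EC80, further 180 s read.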

[12] = Validation screen for small molecules that induce genotoxicity in human embryonic kidney (HEK293T) cells expressing luciferase-tagged ELG1 (AID 493106); note: 0% is about no effect
Summary of the method: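 qHTS format; 2,000 HEK293T ELG1-luc cells/well; 23 nL compound via pin tool; 16 hr, 37 °C/5% CO2; ONE-Glo, 30 min RT; luminescence read.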

[13] = biological target: Thyrotropin-releasing hormone receptor (Homo sapiens) (UniProt P34981); assay: qHTS for Small Molecule Agonists and Allosteric Enhancers of Human TRH Receptor: Validation Screen for Agonists (AID 493127;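 active = calcium activation more than 3 SD above the typical response in the agonist read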;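 note: intracellular calcium rise by fluo-8 fluorescence before TRH EC20 addition; 0% is about no effect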); details: TRH receptor agonist cell assay; at 2 µM; stronger effect = higher value
Thyrotropin-releasing hormone receptor (Homo sapiens), sequence (P34981 whole entry, looked up): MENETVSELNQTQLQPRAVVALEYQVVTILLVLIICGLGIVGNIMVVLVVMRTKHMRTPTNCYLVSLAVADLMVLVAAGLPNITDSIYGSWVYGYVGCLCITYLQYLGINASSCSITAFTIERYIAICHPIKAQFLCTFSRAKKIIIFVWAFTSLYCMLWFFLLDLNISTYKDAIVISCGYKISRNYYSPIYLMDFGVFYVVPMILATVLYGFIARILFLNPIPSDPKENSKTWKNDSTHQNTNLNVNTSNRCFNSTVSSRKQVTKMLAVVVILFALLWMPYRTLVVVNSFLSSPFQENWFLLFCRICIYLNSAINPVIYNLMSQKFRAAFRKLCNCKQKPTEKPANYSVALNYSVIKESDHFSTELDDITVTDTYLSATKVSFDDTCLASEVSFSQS
Summary of the method: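 Read-out: intracellular calcium release measured kinetically by FDSS (fluo-8, ex 480/em 530 nm), 1 reading/s after a 10-cycle baseline. TRHR cells, 2000/well, cultured 18 h at 33.5C, dye-loaded at room temp. Compound-evoked positive calcium signal flags agonists.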

[14] = Nrf2 qHTS screen for inhibitors: Validation (AID 493153; active = well fitted inhibition curve with a large enough effect in the main read-out, with a control signal flat, not every such curve was filed as active; note: potency is the fitted concentration of half-maximal effect); details: Potency: luciferase luminescence; viability change: measured here: cytotoxicity max response
Summary of the method: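 Concentration-response test in A549 ARE_Fluc reporter cells (5% FBS OPTI-MEM), compound exposure 18-24 h at 37°C, 5% CO2. Cell viability measured first by CellTiter-Fluor fluorescence; ARE-driven luciferase luminescence then measured as Nrf2 activity.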

[15] = qHTS for Inhibitors of Cell Surface uPA Generation: Validation Assay (AID 493164);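 note: RAW 264.7 macrophage cells exposed to compound for 18 h; 0% is about no effect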
Summary of the method: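 Compounds are titrated over seven points (2.45 nM–38.3 uM final) onto pre-plated RAW 264.7 cells and incubated for 18 h. Retained intracellular ATP, measured with ATP-Lite, indicates blocked lethal factor entry.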

[16] = biological target: Galactokinase (Homo sapiens) (UniProt P51570); assay: qHTS Validation Assay for Inhibitors of Human Galactokinase (GALK) (AID 493189); note: potency is the fitted concentration of half-maximal effect
Galactokinase (Homo sapiens), sequence (P51570 whole entry, looked up): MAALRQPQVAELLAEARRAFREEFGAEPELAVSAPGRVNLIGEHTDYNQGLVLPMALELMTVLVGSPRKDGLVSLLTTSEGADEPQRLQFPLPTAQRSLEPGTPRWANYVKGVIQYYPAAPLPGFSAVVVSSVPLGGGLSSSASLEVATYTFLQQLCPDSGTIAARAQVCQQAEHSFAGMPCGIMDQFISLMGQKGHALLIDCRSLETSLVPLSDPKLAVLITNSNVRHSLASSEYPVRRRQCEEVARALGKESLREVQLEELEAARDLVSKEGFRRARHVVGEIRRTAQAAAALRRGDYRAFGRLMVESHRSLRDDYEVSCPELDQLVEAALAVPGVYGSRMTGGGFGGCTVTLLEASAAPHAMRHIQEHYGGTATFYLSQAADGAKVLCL
Summary of the method: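 GALK (5 nM) with 35 uM ATP and 100 uM galactose in HEPES pH8.0, MgCl2, NaCl, DTT, BSA; 1 h at room temperature. Residual ATP read by Kinase-Glo Plus luminescence after 10 min.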

[17] = biological target: M-phase phosphoprotein 8 (Homo sapiens) (UniProt Q99549); assay: qHTS Validation Assay for Inhibitors for MPP8 Chromodomain Interactions with Methylated Histone Tails (AID 488949); note: nearly all actives have a fitted effect of over 55% in size; note: potency is the fitted concentration of half-maximal effect
M-phase phosphoprotein 8 (Homo sapiens), sequence (Q99549 whole entry, looked up): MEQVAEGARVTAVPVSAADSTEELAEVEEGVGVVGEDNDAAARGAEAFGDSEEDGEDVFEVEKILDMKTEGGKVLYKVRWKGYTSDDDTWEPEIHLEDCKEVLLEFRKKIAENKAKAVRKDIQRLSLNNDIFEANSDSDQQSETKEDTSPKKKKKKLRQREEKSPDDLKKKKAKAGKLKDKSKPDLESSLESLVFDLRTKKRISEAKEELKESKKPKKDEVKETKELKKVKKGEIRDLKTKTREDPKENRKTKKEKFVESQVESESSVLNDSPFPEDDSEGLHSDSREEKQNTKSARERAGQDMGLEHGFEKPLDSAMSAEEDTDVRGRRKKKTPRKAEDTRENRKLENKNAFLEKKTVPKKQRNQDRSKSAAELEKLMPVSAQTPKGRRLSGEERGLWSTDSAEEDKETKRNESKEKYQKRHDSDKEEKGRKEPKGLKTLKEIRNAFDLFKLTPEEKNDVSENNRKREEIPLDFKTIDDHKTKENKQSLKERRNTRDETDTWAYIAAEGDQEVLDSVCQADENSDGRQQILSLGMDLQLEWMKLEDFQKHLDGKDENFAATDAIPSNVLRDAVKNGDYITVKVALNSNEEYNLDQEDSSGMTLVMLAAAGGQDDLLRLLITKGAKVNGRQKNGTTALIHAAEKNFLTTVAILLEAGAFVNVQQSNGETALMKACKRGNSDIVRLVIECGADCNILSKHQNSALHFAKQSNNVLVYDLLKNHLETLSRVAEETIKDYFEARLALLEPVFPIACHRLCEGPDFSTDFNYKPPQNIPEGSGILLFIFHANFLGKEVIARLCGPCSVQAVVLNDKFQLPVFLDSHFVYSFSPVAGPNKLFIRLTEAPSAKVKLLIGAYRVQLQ
Summary of the method: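 MPP8 (50 nM) was preincubated with biotinylated H3(1-18)K9me3 peptide (50 nM) in PBS pH 7.4, 0.01% Tween-20 for 30 min at room temperature, then with compounds for 30 min; binding was detected by AlphaScreen.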

[18] = biological target: Tyrosyl-DNA phosphodiesterase 1 (Homo sapiens) (UniProt Q9NUW8); assay: Confirmation Assay for Inhibitors of Tyrosyl-DNA Phosphodiesterase (TDP1) (AID 489007); details: recombinant human TDP1 enzymatic activity, dose-response; note: potency is the fitted concentration of half-maximal effect; nearly all actives have a fitted effect of over 40% in size
Summary of the method: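 AlphaScreen read-out: streptavidin donor and anti-FITC acceptor beads (10 ug/ml) bind intact substrate, so Tdp1 removal of tyrosine-FITC lowers signal. Enzyme 1 nM, substrate 15 nM, 5 min reaction at room temperature after 15 min compound preincubation.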

[19] = biological target: ATP-dependent 6-phosphofructokinase (Trypanosoma brucei brucei) (UniProt O15648); assay: qHTS Assay to Find Inhibitors of T. brucei phosphofructokinase: hit validation (AID 492961); note: potency is the fitted concentration of half-maximal effect
ATP-dependent 6-phosphofructokinase (Trypanosoma brucei brucei), sequence (O15648 whole entry, looked up): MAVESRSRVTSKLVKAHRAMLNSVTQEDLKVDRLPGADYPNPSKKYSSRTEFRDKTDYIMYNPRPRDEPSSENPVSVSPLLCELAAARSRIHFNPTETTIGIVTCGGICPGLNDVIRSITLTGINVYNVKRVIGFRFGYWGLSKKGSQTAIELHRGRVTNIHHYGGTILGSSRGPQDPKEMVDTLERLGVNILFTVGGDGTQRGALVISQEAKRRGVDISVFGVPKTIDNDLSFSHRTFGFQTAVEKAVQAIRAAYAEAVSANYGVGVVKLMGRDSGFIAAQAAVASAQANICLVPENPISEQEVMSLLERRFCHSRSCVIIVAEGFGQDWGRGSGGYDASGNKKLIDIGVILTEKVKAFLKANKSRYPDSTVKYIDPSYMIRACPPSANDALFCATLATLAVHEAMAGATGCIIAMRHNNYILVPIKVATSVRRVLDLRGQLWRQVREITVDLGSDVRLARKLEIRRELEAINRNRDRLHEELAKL
Summary of the method: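 In this biochemical qHTS validation, titrated compounds were tested against 1.25 nM PFK with 0.1 mM ATP and 0.5 mM F6P. Percent activity came from controls lacking or containing enzyme.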

[20] = biological target: ATPase family AAA domain-containing protein 5 (Homo sapiens) (UniProt Q96QE3); assay: Validation screen for small molecules that inhibit ELG1-dependent DNA repair in human embryonic kidney (HEK293T) cells expressing luciferase-tagged ELG1 (AID 493107);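 note: cells co-treated with the DNA-damaging agent 5-fluorouridine alongside compound; series mostly up to about 46 µM; % is set by controls: 0 for no effect and ±100 for the full control effect; inhibitors lower the ELG1-luciferase luminescence signal; nearly all actives have a fitted effect of over 70% in size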
Summary of the method: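 ELG1-luciferase HEK293T reporter; 5-fluorouridine + compound/DMSO, 16 hr, 37 °C, 5% CO2; ONE-Glo 30 min RT; luminescence read, qHTS format.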

CN(C)CCOC(c1ccccc1)c1ccccc1
inactive: Potency [1] | outcome [2] | Potency [3] | Potency [4] | Potency [5] | outcome [6] | outcome [7] | outcome [8] | Potency [9] | Potency [10] | Potency [11] | Potency [12] | activation [13] -3.31% | Potency [14] | outcome [15] | Potency [16]
2.71%: viability change [14]

Cc1ccc(C(=O)Nc2ccc(S(=O)(=O)O)c3cc(S(=O)(=O)O)cc(S(=O)(=O)O)c23)cc1NC(=O)c1cccc(NC(=O)Nc2cccc(C(=O)Nc3cc(C(=O)Nc4ccc(S(=O)(=O)O)c5cc(S(=O)(=O)O)cc(S(=O)(=O)O)c45)ccc3C)c2)c1
active: Potency [4] 0.336 µM | Potency [17] 8.91 µM and 1.89 µM | Potency [5] 2 µM | Potency [18] 2.51 µM and 5.62 µM and 1.26 µM | Potency [19] 7.08 µM | Potency [16] 17.8 µM
inactive: Potency [1] | outcome [2] | Potency [3] | outcome [6] | outcome [7] | outcome [8] | Potency [9] | Potency [10] | Potency [11] | Potency [12] | Potency [20] | activation [13] 0.688% | outcome [15]

CCC1(C)CC(=O)NC1=O (configuration not stated)
inactive: Potency [1] | outcome [2] | Potency [3] | Potency [4] | Potency [17] | Potency [5] | outcome [6] | outcome [7] | Potency [9] | Potency [10] | Potency [11] | Potency [12] | activation [13] 1.44% | Potency [14] | outcome [15] | Potency [16]
4.35%: viability change [14]

CCOC(=O)C(C)(C)Oc1ccc(Cl)cc1
inactive: Potency [1] | outcome [2] | Potency [3] | Potency [4] | Potency [17] | Potency [5] | outcome [6] | outcome [7] | outcome [8] | Potency [9] | Potency [10] | Potency [11] | Potency [12] | activation [13] -8.94% | Potency [14] | outcome [15] | Potency [16]
-5.48%: viability change [14]

NC(=O)OCC(COC(N)=O)c1ccccc1
2.5%: viability change [14]
inactive: Potency [1] | outcome [2] | Potency [3] | Potency [4] | Potency [17] | Potency [5] | outcome [6] | outcome [7] | outcome [8] | Potency [9] | Potency [10] | Potency [11] | Potency [12] | Potency [20] | activation [13] 0.5% | Potency [14] | outcome [15] | Potency [16]

CN(Cc1cnc2nc(N)nc(N)c2n1)c1ccc(C(=O)N[C@@H](CCC(=O)O)C(=O)O)cc1
active: Potency [14] 0.58 µM
-0.856%: viability change [14]
inactive: Potency [1] | outcome [2] | Potency [3] | Potency [4] | outcome [6] | outcome [7] | outcome [8] | Potency [9] | Potency [10] | Potency [11] | Potency [19] | Potency [12] | outcome [15] | Potency [16]
79.4 µM (active) and inactive: Potency [17]

C[C@](N)(Cc1ccc(O)c(O)c1)C(=O)O
inactive: Potency [1] | outcome [2] | outcome [6] | outcome [7] | Potency [9] | Potency [11] | Potency [19] | Potency [12] | activation [13] 1.25% | outcome [15] | Potency [16]
active: Potency [3] 3.77 µM | Potency [4] 0.844 µM | Potency [17] 1.89 µM | Potency [5] 1.89 µM
